Compounds with a hit are over-represented: about 3.7% of the library has one in this group of screens.
ANO1 activ – activators or potentiators of mouse TMEM16A chloride channel. Q8BHY3. HEK293 TMEM16A/YFP-H148Q/I152L, iodide quench fluorescence; active compounds read low. B-score at 10 µM. 340,000 tested, 0.3% active. AID 623877;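 active = fluorescence-ratio B-score plate-corrected deviation score at least 3 library SD below zero, with starting fluorescence score within 5 deviations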;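 also: channel opened by trigger with iodide after compound preincubation; score built on the fluorescence ratio of max minus min over baseline; more negative score means more quench and so TMEM16A activation or potentiation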
GPR7 antag – human neuropeptides B/W receptor 1 antagonism. P48145. GPR7-expressing cells, fluorescence antagonist assay. inhibition, % at 4.4 µM. 290,000 tested, 1.1% active; in the data active = inhibition above about 16%, passing the limit was not always enough;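 also: cells stimulated with the agonist NPW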
CHT PAM – allosteric activators of human choline transporter CHT | Q9GZV3 | CHT-expressing cells, membrane potential dye, choline EC20; active compounds read high; LV-AA mutant CHT in HEK293 cells | B-score at 10 µM | 310,000 tested, 0.49% active | AID 488977;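 active = initial fluorescence not abnormally high and integrated response B-score, plate-corrected, over 3 SD above library mean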
CHT block – human CHT choline transport inhibition | AID 488975 | 310,000 tested, 0.86% active | B-score at 10 µM | CHT-expressing cells, membrane potential dye, choline response; active compounds read low;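 active = B-score over 3 SD under the library average, and starting fluorescence ratio not unusually high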;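 also: choline stimulus applied at its EC90 after an EC20 pre-addition; B-score computed on integrated fluorescence ratio after choline addition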
ANO1 block – inhibitors of mouse TMEM16A calcium-activated chloride channel. HEK293 TMEM16A/YFP iodide influx fluorescence, ionomycin. normalized B-score (activity score, 25-100; higher = stronger inhibition) at 10 µM. 310,000 tested, 1.2% active. AID 588511;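 active = ratio plate-corrected score three or more library SD toward inhibition, starting fluorescence score within five deviations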;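 also: score derived from kinetic fluorescence span divided by baseline fluorescence per well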
Kir21 block – Kir2.1 (mouse) channel inhibition | 310,000 tested, 0.85% active | P35561 | HEK293-Kir2.1, FluxOR thallium flux fluorescence; active compounds read low | AID 1672 | B-score at 10 µM;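 active = fluorescence ratio B-score at or below minus 3 SD of library scores, with starting-brightness B-score within 2 SD, cut at about -4.2 in these data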;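 also: channel flux triggered by added potassium and thallium sulfate stimulus; B-score of peak minus minimum fluorescence over baseline after thallium stimulus; more negative B-score means stronger Kir2.1 block with less thallium influx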
Target sequence (P35561 whole entry, looked up): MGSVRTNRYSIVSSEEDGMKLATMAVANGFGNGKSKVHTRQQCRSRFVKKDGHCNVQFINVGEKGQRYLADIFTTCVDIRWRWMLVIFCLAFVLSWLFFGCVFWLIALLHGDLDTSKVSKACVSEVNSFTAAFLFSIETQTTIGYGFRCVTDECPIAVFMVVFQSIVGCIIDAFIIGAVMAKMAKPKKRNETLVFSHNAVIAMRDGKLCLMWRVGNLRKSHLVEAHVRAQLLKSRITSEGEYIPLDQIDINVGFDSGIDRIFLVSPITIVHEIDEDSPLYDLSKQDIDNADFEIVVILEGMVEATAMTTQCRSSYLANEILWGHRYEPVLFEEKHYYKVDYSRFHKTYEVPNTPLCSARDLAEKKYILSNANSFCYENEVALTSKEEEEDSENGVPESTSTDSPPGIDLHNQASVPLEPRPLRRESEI
Each line names hits and unclear results; the compound was inactive in the other large screens.

Oc1ccccc1/C=N/Nc1cc(N2CCCC2)nc(N2CCCC2)n1	none
Cc1ccc(C)c(S(=O)(=O)NC(C)CCc2ccccc2)c1 (stereo not drawn)	none
Cc1ccc(F)c(NC(=O)/C(C#N)=C(\O)c2ccc(C(C)(C)C)cc2)c1	ANO1 block 25
COC(=O)CN(c1cc(C(F)(F)F)ccc1Cl)S(C)(=O)=O	none
CC(=O)Nc1ccc(NC(=O)C2CCCN(c3nnc(-n4cccc4)s3)C2)cc1 (stereo not drawn)	Kir21 block -4.6
CN1CCN(CCCc2c3c(cc4c2CCC4)CCC3)CC1	Kir21 block -4.4
COc1ccc2nc(NC(=O)CSc3nnc4n3C(C)(C)Cc3ccccc3-4)sc2c1	ANO1 activ -8
COCC(=O)N(Cc1cc2cccc(C)c2[nH]c1=O)c1ccccc1	none
COc1ccc(C2=NS(=O)(=O)N(C)C(C(=O)N3CCC(C)CC3)=C2)cc1	none
COCCNC(=O)CSc1nnc(NC(=O)C2CC(=O)N(c3ccccc3OC)C2)s1 (stereo not drawn)	none
CC1(CCC(=O)N2CCCC(Nc3ccc(F)cc3)C2)CC1 (stereo not drawn)	Kir21 block -6.11
O=C(CCS(=O)(=O)c1ccc(Br)s1)NC1CCCCCC1	Kir21 block -11
CCCCN(C)C(=O)CCCc1c[nH]c2ccccc12	GPR7 antag 19.4
CCN(CCCNC(=O)CCc1nc(-c2ccc(OC)cc2)no1)c1cccc(C)c1	ANO1 block 100
c1ccc(-c2ccc3ccccc3n2)cc1	none (no result: GPR7 antag)
C=CC[n+]1cccc(-c2cc3ccc(C)cc3[nH]2)c1	none (no result: ANO1 activ)
COc1ccc(CNCCNC(=O)c2cccs2)c(OC)c1OC	none
O=C(NNC(=S)Nc1ccc(C(=O)O)c(O)c1)c1ccncc1	none (no result: GPR7 antag, CHT PAM, CHT block, ANO1 block, Kir21 block)
CC(C1CC2CCC1C2)n1c(-c2ccco2)n[nH]c1=S (stereo not drawn)	Kir21 block -5.5
CCCCCc1ccc(OCCCC[n+]2cccc(C)c2)c(CCCCC)c1	GPR7 antag 34, ANO1 block 100, Kir21 block -5.1
Cc1ccc(S(=O)(=O)NC(C)CCc2ccccc2)cc1 (stereo not drawn)	Kir21 block -4.8
COc1ccc(-c2cn(CCO)c(-c3ccc(Cl)nc3)n2)cc1	none (no result: GPR7 antag, Kir21 block)
FC(F)Sc1ccc(NC(=S)NC2CCCCC2)cc1	none
CCN(CC)CCNc1oc(-c2ccccc2)nc1S(=O)(=O)c1ccccc1	none (no result: GPR7 antag, CHT PAM, CHT block, ANO1 block, Kir21 block)
Cc1csc(SCC(=O)NC(C)C2CC3CCC2C3)n1 (stereo not drawn)	none (no result: GPR7 antag)
O=C(NCC1CCCO1)C1CCCN(S(=O)(=O)c2cc(Cl)ccc2Cl)C1 (stereo not drawn)	none
Cc1ccc(-c2csc3ncn(C(C)C(=O)O)c(=O)c23)cc1 (stereo not drawn)	none
COCCNC(=S)N(CCc1c(C)[nH]c2ccc(F)cc12)Cc1cccs1	GPR7 antag 20
Cc1ccc(C(=O)N2CCN=C2SCc2ccc([N+](=O)[O-])cc2)cc1	ANO1 activ -5.8
O=S(=O)(NCC1(N2CCOCC2)CCCCC1)c1ccc(Cl)cc1C(F)(F)F	ANO1 activ -18
CN(CCNC(=O)c1ccc(CS(=O)(=O)c2ccc(Br)cc2)o1)CCc1ccccc1	Kir21 block -4.9
COc1ccccc1NCCC(=O)OCC(=O)NC1CCCCCC1	Kir21 block -7.7
CC(C)c1ccc(CN2CC(C(=O)Nc3ccccc3)CC2=O)cc1 (stereo not drawn)	GPR7 antag 17.4
CCC(C(=O)OCC(=O)NC(=O)c1ccccc1)c1ccccc1 (stereo not drawn)	none (no result: GPR7 antag)
Cc1ccccc1CSCC(=O)Nc1ccccc1-c1ccccc1	Kir21 block -6.9
O=C(CCCCCN1C(=O)[C@@H]2Cc3ccccc3CN2C1=O)Nc1cccc(F)c1	ANO1 block 25
CS(=O)(=O)Nc1ccccc1C(=O)Nc1cccc(Cl)c1	ANO1 block 25
CN1CCN(C(=O)NC2CCCCC2)CC1	none
COc1ccc(-c2nnc3n2CCCCC3)cc1OC	none
COc1cc(-c2nc3cnccc3n2C)cc(OC)c1OC	none
O=C(/C=C/c1ccc([N+](=O)[O-])cc1)NCCN1C(=O)S/C(=C\c2ccc(F)cc2)C1=O	none
COc1ccc(Cl)cc1C(=O)NC(=S)Nc1ccccc1N1CCOCC1	none
O=C(NCCN1CCOCC1)c1ccc2c(c1)N(Cc1cccc(F)c1)C(=O)c1ccccc1S2	none
COC(=O)c1cc2ccsc2n1CC(=O)Nc1cc(Cl)ccc1OC	ANO1 block 25
C=CCc1ccc(OCCOCCOc2cccc3cccnc23)c(OC)c1	Kir21 block -4.9
CC(=O)Nc1ccc(S(=O)(=O)NCC(=O)N2CCN(S(=O)(=O)c3cccs3)CC2)cc1	ANO1 activ -15 (no result: GPR7 antag, CHT PAM, CHT block, ANO1 block, Kir21 block)
CSCCC(NS(=O)(=O)c1ccc(C)c(C(=O)O)c1)C(=O)O (stereo not drawn)	none
CCc1nnc(NS(=O)(=O)c2ccc(N=Cc3c(C)[nH]n(-c4ccc(Cl)cc4)c3=O)cc2)s1	none
Cc1nn(-c2ccccc2)c(C)c1/C=C/C(=O)OCC(=O)Nc1ccc(S(N)(=O)=O)cc1	none (no result: GPR7 antag, CHT PAM, CHT block, ANO1 block, Kir21 block)
CN1CCN(c2ccc(Nc3ccnc4cc(Cl)ccc34)cc2)CC1	Kir21 block -6.8
C#CCOCCOCCOCCNc1nc(N2CCN(C(=O)CCCCCCCCCCNC(=O)[C@H](CCCCN)n3cc(CCO)nn3)CC2)nc(N2CCN(C(=O)CCCCCCCCCCNC(=O)[C@H](CCCN=C(N)N)n3cc(C[C@@H](C)CC)nn3)CC2)n1	ANO1 activ -22, ANO1 block 100 (no result: GPR7 antag, Kir21 block)
CCOC(=O)c1c(C)oc2ccc(OC(=O)COc3c(F)c(F)c(F)c(F)c3F)cc12	none
COc1cc(OC)cc(C(=O)N[C@H](C(=O)NC2=NCCS2)C(C)C)c1	none (no result: GPR7 antag, CHT PAM, CHT block, ANO1 block, Kir21 block)
O=S(=O)(c1cccc2cnccc12)N1CCNCC1	ANO1 activ -12 (no result: GPR7 antag, Kir21 block)
COc1ccc(-c2ncncc2-c2csc(C)n2)c(O)c1	GPR7 antag 17
Cc1ccc(C2(c3ccccc3)NC(=O)N(CC(=O)NCc3ccccc3)C2=O)cc1C (stereo not drawn)	none (no result: GPR7 antag, CHT PAM, CHT block, ANO1 block, Kir21 block)
O=C(NNc1c([N+](=O)[O-])cc(C(F)(F)F)cc1[N+](=O)[O-])c1ccco1	ANO1 block 100
Cc1cccc(NC(=O)c2cc3ccccc3o2)c1	GPR7 antag 18
Cc1cc(C)c2nc(N3CCC(C(=O)NCCCN4CC(C)CC(C)C4)CC3)sc2c1 (stereo not drawn)	Kir21 block -6.8
N#CC(C#N)=NNc1ccc(S(=O)(=O)N2CCCCC2)cc1	ANO1 block 100
CC(C)OC(=O)c1ccc(Cn2nnc3ccccc3c2=O)cc1	ANO1 block 100
O=C(NNc1c(F)c(F)cc(F)c1F)c1ccco1	none (no result: GPR7 antag, CHT PAM, CHT block, ANO1 block, Kir21 block)
CNCC[C@H](Oc1cccc2ccccc12)c1cccs1	GPR7 antag 38, Kir21 block -9.1
COCCNC(=O)CN(Cc1ccc(F)cc1)C(=O)CCC(=O)Nc1nccs1	none
O=c1c2ccccc2ncn1CCCOc1ccccc1[N+](=O)[O-]	ANO1 block 25
CN(CCC#N)C(=O)c1ccc(CNS(=O)(=O)c2ccc(F)cc2)cc1	GPR7 antag 16.4
Cc1ccc(-c2noc(CCC(=O)N3CCN(c4cccc(C(F)(F)F)c4)CC3)n2)cc1	ANO1 block 25

Compound activity deposited in PubChem by several laboratories.
